Compound activity as filed in PubChem BioAssay.
An excerpt weighted towards active compounds, which were near 6% of everything screened.
D1 antagonist – antagonists of human D1 dopamine receptor; P21728; actives 3.2% (n = 360,000); HEK293 TREx D1 cells, calcium flux, dopamine EC80; active compounds read low; activity change, negative = inhibition, % at 10 µM; in the data active = activity change below about -30%
Target sequence (P21728 whole entry, looked up): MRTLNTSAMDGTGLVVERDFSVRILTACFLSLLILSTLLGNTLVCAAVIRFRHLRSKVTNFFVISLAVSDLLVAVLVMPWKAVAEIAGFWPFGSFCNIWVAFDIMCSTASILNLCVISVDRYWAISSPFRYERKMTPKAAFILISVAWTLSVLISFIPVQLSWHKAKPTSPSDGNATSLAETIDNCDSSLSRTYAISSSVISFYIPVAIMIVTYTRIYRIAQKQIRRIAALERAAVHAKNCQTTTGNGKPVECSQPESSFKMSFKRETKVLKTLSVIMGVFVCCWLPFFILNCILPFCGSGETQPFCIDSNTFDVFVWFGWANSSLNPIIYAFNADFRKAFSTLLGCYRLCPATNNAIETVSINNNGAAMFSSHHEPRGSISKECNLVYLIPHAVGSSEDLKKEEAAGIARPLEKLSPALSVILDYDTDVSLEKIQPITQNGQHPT
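Compound effects on dopamine-evoked calcium signalling were measured in tetracycline-induced HEK293 Trex D1 cells. Dopamine at EC80 followed a 180 s compound pre-read, and fluorescence was tracked kinetically for 180 s more.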
D1 PAM – human D1 dopamine receptor positive modulation; potentiation, % at 10 µM; actives 0.036% (n = 360,000); HEK293 TREx D1 cells, calcium flux, dopamine EC20 potentiation; AID 504651; in the data active = potentiation above about 30%
DRD3 agonist – activates the human D3 dopamine receptor. P35462. D3R DiscoveRx beta-arrestin cells, luminescence, 90 min. max activation, %. actives 0.58% (n = 410,000); in the data active = max activation above about 30%
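Agonist-mode cell screen: cells plated at 1500/well and incubated overnight at 37 °C, then exposed to library compounds for 90 min at 37 °C. Detection reagent was added for 30–60 min at room temperature, and luminescence was read.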
D1 agonist – agonists of human D1 dopamine receptor. AID 504660. activation, % at 2 µM. actives 1% (n = 360,000). HEK293 T-REx D1 cells, calcium flux, agonist mode. P21728; in the data active = activation above about 30%
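Agonism was scored from calcium flux recorded over 180 s (1 read/s) after pintool compound addition, following a 10-cycle baseline. Cells were inducible force-coupled HEK293 TREx D1, plated overnight at 30 C and loaded with no-wash calcium dye.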
D3 antag – antagonists of human D3 dopamine receptor. actives 2.5% (n = 360,000). D3R cells, DiscoveRx beta-arrestin luminescence, antagonist mode; active compounds read low. AID 652054. max response, negative = inhibition, %. P35462; in the data active = max response below about -50%; inconclusive = no clear call, values can overlap the other calls
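Cells plated overnight at 1500 cells/well, then exposed to library compounds with dopamine controls for 90 minutes at 37 degrees C. DiscoveRx reagent added for 30–60 minutes at room temperature; luminescence read, quantitative HTS format.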
A number is an active result; . = inactive; ? = inconclusive; / = no result shown.

SMILES	D1 antagonist	D1 PAM	DRD3 agonist	D1 agonist	D3 antag
Cc1ccc2cc(C#N)c(N3CCN(C)CC3)nc2c1	.	.	.	.	-82
CN(C)c1cccc(C(=O)N/C=C/n2cnc3cc(C(F)(F)F)ccc32)c1	-39.1	.	.	.	.
Cc1cc2c(cc1S(=O)(=O)Nc1cccc(C#N)c1)OCC(=O)N2	.	.	.	.	/
CCCCn1c2ccccc2c2nnc(SCC(=O)Nc3ccc(NC(C)=O)cc3)nc21	.	.	.	.	/
COc1ccc(NC(=O)c2c(C)oc3ccc(O)c(CN4CCN(Cc5ccccc5)CC4)c23)cc1	.	.	.	.	/
COc1ccc(C(CC(=O)O)NC(=O)c2ccccc2)cc1OC (centres undefined)	.	.	.	.	-60
COc1ccc(NC(=O)Cc2ccc(Cl)c(Cl)c2)cn1	.	.	.	.	.
COc1ccc(NC(=O)CCN2CCN(c3ccccc3F)CC2)c(OC)c1	-36.0	.	.	.	.
O=C(NCc1ccncc1)C(F)(F)C(F)(F)C(=O)NCc1ccncc1	-42.6	.	.	.	.
CCC(C)NC(=O)c1ccc(Cn2c(=O)c3cccn3c3cccnc32)cc1 (centres undefined)	.	.	.	.	/
CCO[C@H]1OC(C(=O)O)=C[C@@H](c2ccc3c(c2)OCO3)[C@@H]1CCCO	.	63	.	.	.
CC(C)(C)OC(=O)N1CCC(c2c(C(=O)Nc3ccc4c(c3)OCO4)cnn2-c2ccc(F)cc2F)CC1	.	.	.	.	/
COc1cc2c(-c3ccccc3O)nc3c(c(C)nn3-c3ccccc3)c2cc1OC	.	.	.	.	.
COc1ccc2cc(C(N)=O)c(=Nc3ccccc3)oc2c1	.	.	.	.	.
COc1ccc(/C=N/N2C(=O)CSC2=S)cc1Br	.	.	37	.	.
Cn1cc(S(=O)(=O)N2CCCCC2)cc1C(=O)N1CCN(c2ccc(F)cc2)CC1	.	.	.	.	/
O=C(CCCn1c(=S)[nH]c2cc3c(cc2c1=O)OCO3)N1CCN(c2ccc(F)cc2)CC1	.	.	36	.	.
CSc1ccc(C(=S)N2CCCCCC2)cc1	.	.	.	.	.
Cc1ccsc1C(=O)N1CCC1(C)C(=O)NS(=O)(=O)c1ccccc1C(F)(F)F (centres undefined)	/	/	99	/	.
COC(=O)c1ccc(Cl)c(NC(=O)C2CCN(S(=O)(=O)Cc3ccccc3)CC2)c1	.	.	.	.	/
O=C(O)c1ccc(/C=N/NC(=O)C(O)(c2ccccc2)c2ccccc2)cc1	-31.6	.	.	.	.
CSc1nc(-c2ccccc2)nc(N2CCN(C)CC2)c1C(C)=O	.	.	.	.	-55
CCOc1ccc(C(=O)Nc2ccc(N3CCN(C)CC3)cc2)cc1Br	-35	.	.	.	.
COc1ccc(CNC(=O)c2ccc3nc(CCc4ccccc4)oc3c2)cc1	.	.	.	53	/
Cc1c(CNCc2ccc(OC(C)C)cc2)c(C(=O)O)c(C)n1Cc1ccc(Cl)cc1	.	.	.	.	/
SMILES	D1 antagonist	D1 PAM	DRD3 agonist	D1 agonist	D3 antag
COc1ccc(C)cc1Nc1n[n+](C)c(-c2ccc(O)cc2O)s1	-30	.	.	.	.
O=C(CN1C(=O)CSc2ccc(C(F)(F)F)cc21)Nc1ccccc1	.	.	.	30	.
C=CCc1cccc(Cl)c1OCCCNC1CCCC1	.	.	.	.	-89
CCC(C)c1ccc(NC(=O)Nc2cccnc2)cc1 (centres undefined)	-30.3	.	.	.	.
N/C(=N\OC(=O)c1ccc(Cl)c(Cl)c1)c1ccccn1	.	.	.	.	.
Cc1ccc(CSCCNS(=O)(=O)c2ccc(C)cc2)cc1	-40	.	.	.	.
CCOC(=O)c1ccc(NC(=S)N(CCCN2CCCC(C)C2)Cc2cccs2)cc1 (centres undefined)	.	.	.	.	-87
Cc1cc(C(=O)NN=C(Cc2ccccc2)Cc2ccccc2)c(C)o1	.	.	.	.	.
CCN(CC)c1ccc(NS(=O)(=O)c2ccc3c(c2)CCCN3C(C)=O)c(C)c1	.	.	.	.	/
COc1ccc(N2CCN(C(=O)CN=C3NS(=O)(=O)C(c4ccc(C)cc4)=C3C)CC2)cc1	.	.	.	.	-79
Cc1ccc(CCNC(=O)CCn2nc(-c3ccc(Cl)cc3)ccc2=O)cc1	.	.	.	.	/
CCc1ccc(C(=O)c2cn(CC(=O)Nc3ccc4c(c3)OCCO4)c3ccc(C)cc3c2=O)cc1	.	.	.	.	/
Cc1ccc(CN2CCN(CC(=O)N/N=C/c3ccccc3F)CC2)cc1	.	.	.	.	.
CN1CCN(NC(=S)Nc2ccc(Oc3ccccc3)cc2)CC1	.	.	.	36.4	.
Cc1ccc(OCc2ccc(C(=O)NCC3CCCO3)cc2)cc1C (centres undefined)	.	.	.	.	.
CON=C1C[C@]2(C[C@@H]3C[C@@H](C/C=C(\C)C[C@@H](C)/C=C/C=C4\CO[C@@H]5[C@H](O)C(C)=C[C@@H](C(=O)O3)[C@]45O)O2)O[C@H](/C(C)=C/C(C)C)[C@H]1C	/	/	.	/	/
Cc1oc2c(C)c(O)ccc2c(=O)c1-c1cnn(-c2ccccc2)c1	-37	.	.	.	.
O=C(CCC1N=C2c3ccccc3N=C(SCc3ccc(F)cc3)N2C1=O)NCc1ccc(F)cc1 (centres undefined)	.	.	.	.	/
O=C(NC(c1ccc(Cl)cc1)c1ccsc1)C1CCN(Cc2cccc(Cl)c2)CC1 (centres undefined)	/	/	.	/	-50.4
Cn1ncc(Cl)c(Oc2ccccc2)c1=O	.	.	.	.	.
c1ccc(COc2ccc(OCCCCN3CCCC3)cc2)cc1	-34	.	.	35	.
C[C@]12C=CC(=O)C=C1[C@@H](F)C[C@@H]1[C@@H]2[C@@H](O)C[C@@]2(C)[C@H]1CC[C@]2(O)C(=O)CO	/	/	.	/	/
Cc1ccc(C)c(CSc2nnc3[nH]c(=O)cc(C)n23)c1	/	.	.	.	/
Cc1c(CCO)c(=O)n(C)n1C(=O)c1ccc(F)cc1	.	.	.	.	.
O=c1c(/C=N/Nc2ccccc2)c(Sc2nnnn2-c2ccccc2)nc2ccccn12	.	.	.	.	.
Cc1ccc(SC(C)C(=O)NCc2ccncc2)cc1 (centres undefined)	.	.	.	.	-59
CC(=O)c1cccc(NC(=O)Cn2c(=O)c(CNc3ccc(C)cc3)cc3cc4c(cc32)OCCO4)c1	.	.	.	.	/
CC(NC(=O)NC1CCCCC1)C(c1cccs1)N1CCN(c2ccccc2)CC1 (centres undefined)	.	.	.	.	-55
COc1cccc(C(=O)Nc2cccc3ccccc23)c1OC	-35.3	.	.	.	.
Cc1cccc(CS(=O)(=O)c2ncc(Cl)c(C(=O)Nc3nc4ccc(F)cc4s3)n2)c1	.	.	.	.	/
